# PubChem BioAssay AID488890 (Southern Research Specialized Biocontainment Screening …, 2010)
# The campaign covered roughly 320,000 compounds. About 1,300 (0.41%) were called active. About 3% were inconclusive and are not listed. The rule behind the calls is not given here. Only a sample is shown. Entries with a potency or affinity are not part of this list.
# Assay: growth inhibition of non-replicating M. tuberculosis (AID 488890);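 note: plate controls were DMSO cells for no effect and high antibiotic wells for full effect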
# Settings: Mycobacterium tuberculosis non-replicating, at 25 µM, stronger effect = higher value
row,SMILES,inhibition [%]
1,CCc1nnc(NC(=O)CCS(=O)(=O)c2ccc(C)cc2)s1,77.7
2,CC(C)Cc1nnc(NC(=O)CCC(=O)Nc2ccc(Cl)cc2)s1,12.6
3,C=CCOC(=O)/C(=C\c1ccccc1)NC(=O)c1ccco1,-12.7
4,C[C@H](NC(=O)c1nc[nH]c1C(=O)N1CCN(C(=O)OC(C)(C)C)CC1)C(=O)OC(C)(C)C,-4.48
5,O=[N+]([O-])c1ccc(OCCCCN2CCc3ccccc3C2)cc1,57.5
6,COc1ccc(OCCCN2CCc3ccccc3C2)cc1,46.6
7,Cc1nc(/N=C(\N)NC(=O)c2ccccc2)nc2ccccc12,-4.45
8,Cc1ccc2nc(/N=C(\N)NC(=O)N3c4ccccc4Sc4ccccc43)nc(C)c2c1,10.2
9,Cc1ccc2nc(N=C(N)N)nc(C)c2c1,30.9
10,Cc1cc2nc(/N=C(\N)NC(=O)N3c4ccccc4Sc4ccccc43)nc(C)c2cc1C,-20.4
11,Cc1ccccc1Cn1cc(S(=O)(=O)c2ccc(C(C)C)cc2)c(=O)c2cc3c(cc21)OCO3,11.4
12,Cc1ccc(S(=O)(=O)NC(CCc2ccccc2)CC(=O)C(C)(C)C)cc1 (stereo unspecified),0.24
13,CCOC(=O)CN1C2=NCCCN2c2ccccc21,15.4
14,O=C(Cc1ccc(Cl)cc1)Nc1cccnc1,30.9
15,O=C(O)c1ccccc1Nc1cc(Cl)c2nonc2c1[N+](=O)[O-],71.1
16,O=C(O)c1ccc(Nc2cc(Cl)c3nonc3c2[N+](=O)[O-])cc1,76
17,CC(NC(=O)c1cc(S(=O)(=O)N2CCOCC2)ccc1N1CCCC1)c1ccc(Cl)c(Cl)c1 (stereo unspecified),4.97
18,Cc1cccc(Cn2c(N3CCN(C)CC3)nc3c2c(=O)n(C)c(=O)n3C)c1,-18
19,CCOC(=O)c1c(NC(=O)COC(=O)c2ccccn2)sc(C)c1C,37
20,CCOC(=O)c1c(NC(=O)COC(=O)c2nccnc2N)sc2c1CCC2,26.4
21,Cc1ccc(CN2C(=O)CSC2c2ccccc2F)cc1 (stereo unspecified),10.3
22,CCCCCCn1c(COc2ccccc2F)nnc1SCC(=O)c1c(N)n(C)c(=O)n(C)c1=O,-10.3
23,CC1=CS(=O)(=O)CC1Sc1nc(C)n[nH]1 (stereo unspecified),-1.03

row,SMILES,inhibition [%]
1,Cc1ccc(O)c(C(=O)c2cnc3c(c2)c(=O)n(C)c(=O)n3C)c1,-3.64
2,O=C(Cn1ccc2cc(S(=O)(=O)N3CCCC3)ccc21)NCc1ccco1,21.9
3,CN1C(=O)N(C)c2cccc3cccc1c23,0.15
4,CN1C(=O)N(C)c2ccc(Br)c3cccc1c23,6.26
5,OCC1(Cc2ccccc2)CCN(Cc2cnc(-c3cccc4ccccc34)nc2)CC1,4.25
6,CCC(C)NC(=O)Cn1c(=O)sc2ccccc21 (stereo unspecified),1.3
7,Cc1ccc2cccc(OCC(=O)Nc3cccc(S(=O)(=O)N4CCCC4)c3)c2n1,4.51
8,O=C(CSc1nc2ccccc2nc1N1CCOCC1)Nc1ccccc1F,6.49
9,CCN(CC(=O)Nc1ccc(NC(C)=O)cc1)C(=O)c1cc(CN2C(=O)c3ccccc3C2=O)ccc1OC,-15
10,Cc1c(Cl)cccc1NC(=S)N(C)CCC#N,-8.13
11,COc1cccc(C(=O)C2CCCN(Cc3ccccn3)C2)c1 (stereo unspecified),23
12,COc1ccc(C(=O)C2CCCN(Cc3ccccn3)C2)c(OC)c1 (stereo unspecified),21.8
13,COc1cccc(C(=O)C2CCCN(Cc3cccc(C)n3)C2)c1 (stereo unspecified),37.8
14,COc1ccc(C(=O)C2CCCN(Cc3cccc(C)n3)C2)c(OC)c1 (stereo unspecified),19.9
15,CCOc1ccccc1N1CCN(C(=O)c2cc[n+]([O-])cc2)CC1,15.7
16,CC(=O)Nc1ccc(S(=O)(=O)NCCc2csc(C)n2)cc1,-0.23
17,Cc1ccccc1OCCCC(=O)NCc1ccco1,15.7
18,C/C(=N\Nc1nc2ccccc2[nH]1)c1ccccn1,78.5
19,O=C(Nc1nc2ccccc2[nH]1)c1cc2ccccc2o1,34.8
20,CCOc1ncccc1C(=O)OCc1ccc([N+](=O)[O-])cc1,57.5
21,CCn1c(N2CCN(C(=S)NC)CC2)nc2ccccc21,-6.07
22,CC(C1CC1)N(Cc1ccccc1)C(=S)Nc1cccc(C(F)(F)F)c1 (stereo unspecified),66.8
23,Cc1ccc2c(c1)N=C(c1ccc(Cl)cc1)CO2,29

row,SMILES,inhibition [%]
1,Cc1ccc2c(c1)N=C(c1ccc(F)cc1)CO2,30.4
2,Clc1ccc(C2=Nc3cc(Cl)ccc3OC2)cc1,15.6
3,COc1ccc(C2=Nc3cc(C)ccc3OC2)cc1,23.2
4,Cc1cc(=O)[nH]c(SCC(=O)N2CCC(Cc3ccccc3)CC2)n1,0.43
5,CCN(C(=O)c1cc2cc3ccc(C)cc3nc2o1)c1ccc(OC)cc1,75.9
6,CS(=O)(=O)N1CCC(C(=O)N2CCN(c3ccc(F)cc3)CC2)CC1,-0.02
7,O=C(NCC(=O)N1CCc2ccccc2C1)c1ccc(Cl)cc1Cl,7.88
8,O=C(c1cc([N+](=O)[O-])ccc1Cl)N1CCc2ccccc21,43
9,O=C(c1cc([N+](=O)[O-])ccc1N1CCCCC1)N1CCc2ccccc21,21
10,C/C(CC(=O)Nc1ccc(Cl)cc1Cl)=N\NC(=O)c1ccco1,62.2
11,Cc1c2ccccc2nc2c(F)c(N(C)C)c(F)c(F)c12,67.8
12,Cc1c2ccccc2nc2c(F)c(NC(C)C)c(F)c(F)c12,25.6
13,CCCn1c(NC(=O)c2cccc(S(=O)(=O)N3CCCC3)c2)nc2ccccc21,12.3
14,Cc1[nH][nH]c(=O)c1N=Nc1ccccc1Cl,2.18
15,Cc1[nH]n(S(=O)(=O)c2ccccc2)c(=O)c1N=Nc1cccc(Cl)c1,70.6
16,C#CCOCCOCCOCCNc1nc(N2CCN(C(=O)[C@H](CCC(=O)O)n3cc([C@@H](N)[C@H](C)CC)nn3)CC2)nc(N2CCN(C(=O)[C@H](CCCCN)n3cc([C@@H](N)CC(N)=O)nn3)CC2)n1,-0.95
17,CCOC(=O)Cn1c(=O)cc(C)c2cccc(C)c21,78.8
18,Cc1cccc2c(=O)c(Br)c(C)n(Cc3ccccc3)c12,-19.5
19,CC(NC(=S)NC(=O)c1ccccc1)c1ccccc1 (stereo unspecified),38.7
20,COc1ccc(OC)c(C2Nc3ccccc3NC3=C2C(=O)CC(C)(C)C3)c1 (stereo unspecified),3.61
21,Cc1ccc(C)c(NC(=O)CN(C)C(=O)C2=NNC(=O)CC2)c1,10.7
22,NS(=O)(=O)c1ccc(NC(=O)COC(=O)c2cc(Cl)ccc2[N+](=O)[O-])cc1,16.2
23,CC(C)(C)NC(=O)COC(=O)c1cc(Cl)ccc1[N+](=O)[O-],70.2

row,SMILES,inhibition [%]
1,O=C(C1=C(O)C(=O)N(CCCn2ccnc2)C1c1ccc(F)cc1)c1ccco1 (stereo unspecified),1.68
2,CC(C)(C)NS(=O)(=O)c1ccc(NC(=O)C2CC(=O)N(CCc3ccc(F)cc3)C2)cc1 (stereo unspecified),6.94
3,COc1ccc(CCN2CC(C(=O)NCC3(O)CCCCC3)CCC2=O)cc1 (stereo unspecified),-4.96
4,Cc1cc(OC2CCCCC2)nc(NCc2ccccc2)n1,29.8
5,Cc1cc(N2CCOCC2)nc(NCc2ccccc2)n1,15.7
6,Cc1cc(N2CCN(c3ccccc3)CC2)nc(NCc2ccccc2)n1,36.7
7,Cc1cc(Nc2ccccc2)nc(NCc2ccccc2)n1,69.7
8,Cc1ccc(SCCC(=O)OCC(=O)Nc2ccc(C(N)=O)cc2)cc1,-4.28
9,COc1cc(S(=O)(=O)Nc2ccncc2)ccc1F,-1.45
10,COc1cccc(Nc2nc3cc(OC)ccc3cc2C#N)c1,2.07
11,O=C(Nc1nn[nH]n1)c1cc(-c2ccc(Cl)c(Cl)c2Cl)nc2ccccc12,28.1
12,Cc1cc2[nH]c(=O)c(=O)[nH]c2cc1S(=O)(=O)N(C)C1CCCCC1,13.6
13,O=C(O)CN1C(=O)CSC1=S,-1.21
14,CC(C)OC(=O)CCCN1C(=O)c2ccc(N)cc2C1=O,-10.2
15,COC(=O)C1=C(C)NC(C)=C(C(=O)OC)C1C(=O)OC1CCCCC1=O (stereo unspecified),-9.56
16,CCOC(=O)C1CCN(CC(=O)Nc2c(C(=O)OC)[nH]c3cccc(C)c23)CC1,2.06
17,CC(=O)NCC(=O)OCC(=O)N1c2ccccc2Sc2ccccc21,15.6
18,CCOC(=O)N1c2ccccc2Sc2ccccc21,11.9
19,COc1cccc(CN(C)C(=O)Cc2c[nH]c3ccccc23)c1OC,5.31
20,CCOC(=O)C1=C(COC(=O)c2ccc(C)s2)NC(=O)NC1C (stereo unspecified),11.3
21,CCS(=O)(=O)N1N=C(c2cccc(NS(C)(=O)=O)c2)CC1c1ccccc1 (stereo unspecified),36.4
22,Cc1nn(-c2nc3ccccc3[nH]2)c(=O)c2ccccc12,34
23,Cc1nn(-c2nc3ccccc3s2)c(N)c1-c1ccc(Cl)cc1,-4.69

row,SMILES,inhibition [%]
1,CCC(=O)c1ccc(OCC(=O)OCC(=O)c2cc(C)n(CC3CCCO3)c2C)cc1 (stereo unspecified),70.2
2,Cc1cc(C(=O)COC(=O)COc2ccc(C#N)cc2)c(C)n1C1CC1,47
3,CC(C)c1ccc(NC(=O)C2CCCN2S(=O)(=O)c2ccccc2F)cc1 (stereo unspecified),-6.6
4,CC1=Nc2ccccc2/C1=C/c1c(O)[nH]c(=O)[nH]c1=O,1.63
5,O=c1[nH]c(O)c(C=Nc2ccc(F)c(Cl)c2)c(=O)[nH]1,4.76
6,O=C(Nc1cccc(Cl)c1)c1nc[nH]c1C(=O)NCc1ccccc1,78.3
7,O=C(c1cccs1)N1CCC(Cc2ccccc2)CC1,11.9
8,Cc1cc(C(=O)N2CCC(Cc3ccccc3)CC2)c(C)o1,15.3
9,CCOCC(=O)N1CCC(Cc2ccccc2)CC1,47.1
10,CCCNC(=O)N1CCC(Cc2ccccc2)CC1,67.7
11,O=C(O)CCCC(=O)N1CCN(c2ncccn2)CC1,-16.3
12,COc1ccc(-n2cc(C(=O)c3cc4ccccc4oc3=O)c(C(C)=O)n2)cc1,19.3
13,COc1ccc(CCNC(=O)c2cccc(S(=O)(=O)N3CCOCC3)c2)cc1OC,16
14,O=C(Cc1ccc(Br)cc1)OCC(=O)c1ccc[nH]1,79.4
15,O=C(COC(=O)c1nc(Cl)ccc1Cl)c1ccc[nH]1,4.28
16,O=C(COC(=O)c1ccc[nH]c1=O)c1ccc(Cl)s1,21.8
17,O=C(Cc1ccc(Cl)c(Cl)c1)OCC(=O)c1ccc[nH]1,70.6
18,CC(=O)N1c2ccc(S(=O)(=O)NCC3CCC(C(=O)NCc4ccccc4)CC3)cc2CC1C (stereo unspecified),14.7
19,COc1ccc(CC2C(=O)N(C)C(=O)N(C)C2=O)c(OC)c1,-3.03
